In all, about 68,000 sequences were measured (“fluorescence intensity (a.u.)”: median about 9,100, highest 2% from about 16,000 on). This is one part of a sample in which the highest values are shown more often than they occur.

Chain of OsWRKY34 (Q0JBA9 entry or part of it): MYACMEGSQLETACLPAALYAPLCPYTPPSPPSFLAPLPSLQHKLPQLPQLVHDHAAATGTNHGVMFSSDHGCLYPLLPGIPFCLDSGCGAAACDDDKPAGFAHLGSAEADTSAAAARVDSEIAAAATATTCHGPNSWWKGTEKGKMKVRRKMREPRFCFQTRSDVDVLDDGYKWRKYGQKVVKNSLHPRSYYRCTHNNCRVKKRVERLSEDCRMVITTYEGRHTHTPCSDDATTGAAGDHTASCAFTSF

This experiment concerns the target OsWRKY34 (Oryza sativa, UniProt Q0JBA9 1-250). In words: protein-binding microarray (RPBM); PBS, 2% BSA, 51.3 ng/ul salmon testes DNA, 50 uM zinc acetate, 200 nM TF, 25 C, 1 h; high values mean tight binding. Conditions: protein: recombinant; tags: N-terminal polyhistidine and DsRed monomer fusion (pET32a); label: CyDye5-dUTP incorporated in the synthesized complementary strand; 3' TTTTT single-stranded linker to array surface; dsDNA, one strand shown. Put shortly:
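For the binding signal, per-feature fluorescence intensity was read in arbitrary units on an Axon 4000B scanner. Before scanning, a 2% BSA-blocked custom Agilent array made double-stranded with Cy5-dUTP was washed after 1 h at 25 °C with 200 nM protein and 50 µM zinc acetate. The proteins were Ni–NTA-purified transcription factors with N-terminal polyhistidine and DsRed fusions, expressed in E. coli BL21-CodonPlus.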
For “AGATGACTCCGTTGACTTTTAAACACATGTTTGATAATTCCGGAGTCACCTAGTGCAG”, the binding signal was 16200 fluorescence intensity (a.u.). For the sequence “CATTTCTTATTTTGTTTTTGGGCTTTGATGTTTGGTTTCTCGGAGTCACCTAGTGCAG”, the binding signal is 8740 fluorescence intensity (a.u.). “AGTAATTTATGTTTGACTATTTTTTTAAAAATTTTTTATGCGGAGTCACCTAGTGCAG”: the binding signal was 10800 fluorescence intensity (a.u.).

Take “TGTTCTGCCGGGGTTGTTGCTTACTGATGCAAAACTCTTTCGGAGTCACCTAGTGCAG”: the binding signal was 9240 fluorescence intensity (a.u.).

As for “CGCGGGAATCGGCCGGCGACGTGGGGAGGTGGGGAGGAGACGGAGTCACCTAGTGCAG”, the binding signal was 8900 fluorescence intensity (a.u.). “GGTTTCGTTGGTGGGGTTTTTTCATGGTGGCTAGGGTTTTCGGAGTCACCTAGTGCAG”: the binding signal is 51100 fluorescence intensity (a.u.). Take “TGACAGTGTGATGTGCTTGTTCGCTCTGATTTGATTTTGGCGGAGTCACCTAGTGCAG”: the binding signal was 8050 fluorescence intensity (a.u.). As for “GGCGCCGCCGTCGTCCTGCTGCTTCCGCCGCCGCGTCTTCCGGAGTCACCTAGTGCAG”, the binding signal is 11000 fluorescence intensity (a.u.). Take “TAACAGTATCATTTGATAGCACAATATAAGGTGTTTTGCTCGGAGTCACCTAGTGCAG”: the binding signal was 28800 fluorescence intensity (a.u.).

As for “AGTTGTGGACTGGAAGAGAGGGGAGGCATGGGGACAAAGACGGAGTCACCTAGTGCAG”, the binding signal is 9320 fluorescence intensity (a.u.).

“TTCTACTTCTACACCTCGCAATGAAAAAAACAAATTTGACCGGAGTCACCTAGTGCAG”: the binding signal is 8060 fluorescence intensity (a.u.). To “GTAGATGTAGTAGCTAGCTTTTGTTAATTTCAACGTTCCACGGAGTCACCTAGTGCAG” belongs 8380 fluorescence intensity (a.u.); to “GGGGATCGGAGGGTGGGGATACGCATGGTGGATGGTAGTGCGGAGTCACCTAGTGCAG”, 12600 fluorescence intensity (a.u.). In the case of “ACTCATGGATGCAGGTCCACCTACATACGTACTACCACAACGGAGTCACCTAGTGCAG” it was 8570 fluorescence intensity (a.u.).

“TCCGCTCGTTCCTCTCCCGACGAGGGTGGGTGGGGTGGGGCGGAGTCACCTAGTGCAG”: the binding signal is 22700 fluorescence intensity (a.u.). “CATTAATTCCAACATATAGTACTCCGCCATTTTGACTCGCCGGAGTCACCTAGTGCAG”: the binding signal is 8640 fluorescence intensity (a.u.).

Consider “CTCCGTAAGCTCCAGCCCACTGCCACCGCTGCTCCAGCTACGGAGTCACCTAGTGCAG”, for which the binding signal was 8250 fluorescence intensity (a.u.). To “CTTGCCGGCCTCCACCGCTAATGTTTGTGCACACAGAAAACGGAGTCACCTAGTGCAG” belongs 8330 fluorescence intensity (a.u.). Take “CTCTCTTTTCCTTTTCTAATTTTAGATTTTATTTTATTTTCGGAGTCACCTAGTGCAG”: the binding signal is 8600 fluorescence intensity (a.u.). With “GGAGAGGGAGCGGGAGAGGGAGGATTGGAGGATGTGGGGACGGAGTCACCTAGTGCAG”, the binding signal is 8940 fluorescence intensity (a.u.).

For the sequence “CCTTGCCTAGTCGCTGCTGCTGTTTATAAATTTCAACTCCCGGAGTCACCTAGTGCAG”, the binding signal is 8810 fluorescence intensity (a.u.).

Take “CCTCATCACTCGCTTCTCCTTGCTTACACACCATCCCATCCGGAGTCACCTAGTGCAG”: the binding signal is 8310 fluorescence intensity (a.u.). Turning to “GGGGACGCAGGAGGAGGTGGGTGGGTCGAGCTCGCTTGCGCGGAGTCACCTAGTGCAG”, the binding signal is 15400 fluorescence intensity (a.u.). As for “TTCTTTTCGGTTGATTGTTTTTCTTTGTATTTCAGTGTTGCGGAGTCACCTAGTGCAG”, the binding signal was 9180 fluorescence intensity (a.u.).

Take “CTCCATTTAACAGATGACGTCGTTGACTTTTTCTTACATGCGGAGTCACCTAGTGCAG”: the binding signal was 26900 fluorescence intensity (a.u.). With “TCCTCTCTCTCTCTCTCTCTCTCTCCTCCTTTGGAGTTGTCGGAGTCACCTAGTGCAG”, the binding signal is 10500 fluorescence intensity (a.u.).

For the sequence “CCCTAAACAGGTCAACCTCAGGTGTTGACTAGAGTACTAGCGGAGTCACCTAGTGCAG”, the binding signal was 8290 fluorescence intensity (a.u.).

On to “CTGCTCGGAGCACACACAACCACCACTCACCACCAACATGCGGAGTCACCTAGTGCAG”, for which the binding signal is 9280 fluorescence intensity (a.u.). To “CTTTAGTTAAAGTCAAAGTGCTTCAAGTTTGACTAAGTTTCGGAGTCACCTAGTGCAG” belongs 9150 fluorescence intensity (a.u.); to “TCCTCATCTTGTGCTCTCAAGTGTTTTAAGTGCTCTCTTTCGGAGTCACCTAGTGCAG”, 10500 fluorescence intensity (a.u.); to “ACCCCAACGCAACCACTCTTCTCTACTACAATCGTTACTCCGGAGTCACCTAGTGCAG”, 9310 fluorescence intensity (a.u.). Turning to “TCGGAGTGGGGAGATGGTGTCGGGGTGCTGGGTTTCCGGGCGGAGTCACCTAGTGCAG”, the binding signal is 13100 fluorescence intensity (a.u.). As to “GTGCGCGTTCTTGGTGTTATGGAGGCGGGTCTCGGCGGGGCGGAGTCACCTAGTGCAG”, the binding signal was 17600 fluorescence intensity (a.u.).

Take “ATAATAATATTTTTCACCTATGCCATACTTCTTTTGTCAACGGAGTCACCTAGTGCAG”: the binding signal is 8040 fluorescence intensity (a.u.).

Take “ATCCTCACGTAATATACACCTTCGTACCATAATATAATAACGGAGTCACCTAGTGCAG”: the binding signal was 8250 fluorescence intensity (a.u.). For “CTCCAGCCGATATACATGCAGCCGCTGTCATCTTTTGTTCCGGAGTCACCTAGTGCAG”, the binding signal was 9100 fluorescence intensity (a.u.). In the case of “GGTTGGTTTCTTTGTTTTTCTCTTATATTTACACTATATTCGGAGTCACCTAGTGCAG”, the binding signal is 23800 fluorescence intensity (a.u.). Turning to “GCCGGCGCCGGTGGCGTGCGGTCGTGGGCGGGAGGTGGTGCGGAGTCACCTAGTGCAG”, the binding signal is 12300 fluorescence intensity (a.u.). As to “CGCACGGTTGTTCTCGCCATGATCCTCCTTGCCGCTGTCACGGAGTCACCTAGTGCAG”, the binding signal is 8780 fluorescence intensity (a.u.). Consider “ACTCTTTACTCTTTCTTTTCTTCTTTCTTTTTTGGCGGGGCGGAGTCACCTAGTGCAG”, for which the binding signal is 21200 fluorescence intensity (a.u.). With “TTTTTCTTTTTATTGTCTTGTTCTCGTGCGTGTTGAAAAACGGAGTCACCTAGTGCAG”, the binding signal is 20300 fluorescence intensity (a.u.).

“CAAACATGTGCTAAAAAGTCAACGGTGTCAACCATTTTGACGGAGTCACCTAGTGCAG”: the binding signal was 11600 fluorescence intensity (a.u.). Regarding “AGGCAGGGTGGGTGGGTGGTGGGCTTGCTCGCTCCGCGTCCGGAGTCACCTAGTGCAG”, the binding signal was 19700 fluorescence intensity (a.u.). With “GTCGTCCAATGGCATGCCTCGCCCTGATTTTTATCGGGCCCGGAGTCACCTAGTGCAG”, the binding signal is 12700 fluorescence intensity (a.u.).

The values above are taken from article PMC7819943, “Rice protein-binding microarrays: a tool to detect cis-acting elements near promoter regions in rice”.
